Active and inactive are the calls of the source.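 Rule for the calls: active = every separate test run called active, meaning the signal drops and a potency is fitted within twice the top valid dose; inconclusive = runs disagree, poor fit, or flat partial inhibition; inactive = all runs inactive, flat, opposite direction or too weak.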
biological target: Mitogen-activated protein kinase 3 (Homo sapiens) (UniProt P27361); assay: inhibition of MAPK3 kinase activity – biochemical, ADP-Glo luminescence, cherry pick, set 2, selectivity assay for Dyrk1A inhibitor NFAT project, dose response (AID 602295); conditions: ERK1 kinase, 120 min; series mostly up to 10 µM; activity change, negative = inhibition: at the top concentration
Sequence (P27361 whole entry, looked up): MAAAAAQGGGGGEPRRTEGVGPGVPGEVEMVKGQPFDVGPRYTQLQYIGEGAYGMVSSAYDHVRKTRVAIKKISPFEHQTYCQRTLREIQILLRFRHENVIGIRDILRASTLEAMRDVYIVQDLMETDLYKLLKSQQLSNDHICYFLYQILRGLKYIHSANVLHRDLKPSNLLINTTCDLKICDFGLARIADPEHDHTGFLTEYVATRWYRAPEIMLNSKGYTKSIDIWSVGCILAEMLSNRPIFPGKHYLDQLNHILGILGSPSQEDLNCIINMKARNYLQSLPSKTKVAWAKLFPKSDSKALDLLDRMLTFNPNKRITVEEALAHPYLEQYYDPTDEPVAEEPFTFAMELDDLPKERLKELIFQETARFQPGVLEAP

Structure (SMILES) | activity change, negative = inhibition
Clc1ccc(CNc2nccc(-c3ccc4[nH]ncc4c3)n2)cc1Cl | 6.86% (inactive)
N#CCSc1nc(Nc2ccc3c(c2)OCO3)c2ccccc2n1 | -21.8% (inactive)
Brc1cc(Br)cc(CNc2nccc(-c3ccc4c(c3)OCO4)n2)c1 | 9.15% (inactive)
Clc1ccc(CNc2nccc(-c3ccc4c(c3)OCO4)n2)cc1Cl | 33.6% (inactive)
O=C(O)COc1ccc(/C=C/c2nc3ccc([N+](=O)[O-])cc3s2)cc1 | -12.7% (inactive)
c1nc(NCC2CCCC2)c2cc(-c3ccc4c(c3)OCO4)ccc2n1 | 13.2% (inactive)
CCOC(=O)c1ccc2ncc(C(=O)OCC)c(Nc3ccc(N4CCOCC4)cc3)c2c1 | -13.7% (inactive)
Clc1ccc(CNc2ncncc2-c2ccc3c(c2)OCO3)cc1 | 20.6% (inactive)
CCOC(=O)c1ccc(-c2ccc3ncnc(N(C)Cc4sccc4C)c3c2)o1 | 13.8% (inactive)
COc1cccc(NC(=O)c2sc(NC(=O)c3ccncc3)nc2C)c1 | -10.8% (inactive)
FC(F)(F)c1cccc(Nc2nccc(-c3ccc4c(c3)OCO4)n2)c1 | 5.81% (inactive)
Clc1ccccc1-c1ccc2ncnc(NCc3ccc4c(c3)OCO4)c2c1 | 0.907% (inactive)
Clc1ccc(CNc2ccnc(-c3ccc4[nH]ncc4c3)n2)cc1Cl | 12.2% (inactive)
Cc1nc(NC(=O)c2ccccc2)sc1-c1csc(N)n1 | -10% (inactive)
Cc1csc(CN(C)c2ncnc3ccc(-c4ccc5c(c4)OCO5)cc23)n1 | -18.1% (inactive)
Cc1ccc(CNc2ncnc3ccc(-c4ccc5c(c4)OCO5)cc23)o1 | 12.1% (inactive)

Structure (SMILES) | activity change, negative = inhibition
Cc1ccsc1CN(C)c1ncnc2ccc(-c3ccoc3)cc12 | 9.45% (inactive)
COc1cccc(Nc2ncnc3sc(C)cc23)c1 | -2.65% (inactive)
CC(=O)Nc1ccc(SCc2ncc(-c3ccccc3)o2)cc1 | -22.2% (inactive)
Cc1occc1CNc1ncnc2ccc(-c3ccc4c(c3)OCO4)cc12 | 41.3% (inactive)
CN(Cc1cccs1)c1ncnc2ccc(-c3ccc4c(c3)OCO4)cc12 | 19.4% (inactive)
CCN(Cc1cccs1)c1ncnc2ccc(-c3ccc4c(c3)OCO4)cc12 | 13.5% (inactive)
Cc1c(-c2ccnc(NCc3ccc(Cl)cc3)n2)sc(=O)n1C | 18.4% (inactive)
O=C(Nc1nc2ccc(Cl)cc2s1)C1CCCO1 (configuration not stated) | -21.8% (inactive)
COc1ccc(-c2nccc(NCc3ccc(C)cc3)n2)cc1 | -1% (inactive)
Clc1ccc(CNc2nccc(-c3ccc4cn[nH]c4c3)n2)cc1Cl | -3.78% (inactive)
Cc1ccsc1CNc1ncnc2ccc(-c3ccc4c(c3)OCO4)cc12 | 1.53% (inactive)
O=C(Nc1nc(-c2ccncc2)cs1)c1ccco1 | -15.8% (inactive)
Cc1noc(CN(C)c2ncnc3ccc(-c4ccc5c(c4)OCO5)cc23)n1 | 24.3% (inactive)
COc1cccc(Nc2nc(NCCO)c3ccccc3n2)c1 | 14.1% (inactive)
Cc1nc(CN(C)c2ncnc3ccc(-c4ccc5c(c4)OCO5)cc23)cs1 | 9.05% (inactive)
Cc1nc(CNc2ncnc3ccc(-c4ccc5c(c4)OCO5)cc23)cs1 | 25.5% (inactive)

Source: PubChem BioAssay AID602295 (Broad Institute, 2012)
